Screening results: PubChem, National Center for Advancing Translational Sciences (NCATS)
An excerpt weighted towards active compounds, which were near 2% of everything screened.
aSyn yeast inh = inhibitors of alpha-synuclein toxicity in yeast; Potency, µM (highest dose often 46.1 µM), for the others: top-dose growth rescue (activation), usual class: activators; 370,000 compounds, 0.14% hits; Yeast expressing alpha-synuclein, growth rescue, BacTiter-Glo, 24 h; further: % of control where 0% means no effect; nearly all actives have a fitted effect of over 65% in size
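Rescue of yeast growth: cells expressing toxic alpha-synuclein, induced in galactose at OD600 0.02, incubated with compound 24 h at 30 C. ATP luminescence quantified growth; inhibitors of toxicity appear as activators.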
Rango release inh = inhibition of RanGTP-driven Rango-importin beta dissociation. O95149+P62826. Biochemical FRET Rango-importin beta, RanGTP-induced dissociation. Potency, µM (top dose mostly 46.1 µM), inactives show at the top dose activity change, negative = inhibition. 340,000 compounds, 0.071% hits. AID 540253; calls by dose curve; further: % of control where 0% means no effect; nearly all actives have a fitted effect of over 45% in size
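Rango (0.1 uM)–importin beta (0.25 uM) complex; RanGTP-RCC1 trigger; 45 min RT; CFP/YFP FRET read.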
TDP-43 yeast inh = rescues yeast growth from TDP-43 toxicity. TDP-43 expressing yeast growth rescue, BacTiter-Glo, 24 h. 410,000 compounds, 1.8% hits. Potency, µM (top dose mostly 46.1 µM), inactives show at the highest dose growth rescue (activation), hits mostly activators; further: % of control where 0% means no effect; nearly all actives have a fitted effect of over 50% in size
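Readout is BacTiter-Glo luminescence of cell growth, so inhibitors register as activators. TDP-43-expressing yeast at OD600=0.02 in galactose medium, after raffinose pregrowth to mid-log, were incubated with compound for 24 hr at 30 deg C.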
Abeta rescue = restores growth of yeast expressing A-beta42 peptide; yeast expressing A-beta42, growth rescue, OD600, 48 h; response scale: 0% DMSO, 100% iron-clioquinol control; Potency, µM (doses to about 46.1 µM), hits mostly activators; 410,000 compounds, 0.063% hits; AID 1347071; further: nearly all actives have a fitted effect of over 55% in size
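Growth rescue measured by 600 nm absorbance after 48 h yeast culture at 30 C with compound. Values normalized between DMSO and an equimolar ferric chloride plus clioquinol control.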
Rango complex inh = prevents formation of the Rango-importin beta complex | Q14974 | Rango CFP/YFP FRET sensor + importin beta, 45 min | Potency, µM (doses to about 92.2 µM), inactives show top-dose inhibition of complex formation | 340,000 compounds, 0.031% hits | AID 540263; calls by dose curve;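 further: 0% = DMSO wells and 100% = buffer wells lacking importin beta; nearly all actives have a fitted effect of over 15% in size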
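FRET biosensor Rango (snurportin 1 IBB between N-terminal EYFP and C-terminal Cerulean), 50 nM in PBS/1 mM DTT/0.02% Tween-20/0.1% BSA, preincubated 5 min RT with compound; 0.125 microM importin beta added, 45 min RT, CFP/YFP FRET ratio read.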
ASM inhibitor = human S-ASM enzyme inhibition | Potency, µM (doses to about 57.5 µM), for the others: at the top dose activity change, negative = inhibition, most hits filed as inhibitors | P17405 | 340,000 compounds, 0.006% hits | placental ASM, HMU-PC fluorogenic substrate, 60 min
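HMU-PC0 cleavage (9 uM final) by human placental ASM, 60 min at 37 °C following 10 min compound exposure at RT; stopped at pH 10, fluorescence Ex 386/Em 447 nm.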
* = called active by the depositor; i = inactive; ? = inconclusive; nt = no result shown; [ ] = another dose, or the depositor's remark. Unless noted, the call rests on the fitted dose curve; in most records, active means well fitted curve in the direction sought with a large enough effect; inconclusive means small, poorly fitted or top-dose-only effect, or another doubt; inactive means no such curve, though single readings can be large; an effect the other way counts as inactive or inconclusive. Potency means the concentration at half of the fitted maximal effect.

SMILES | aSyn yeast inh | Rango release inh | TDP-43 yeast inh | Abeta rescue | Rango complex inh | ASM inhibitor
O=C(c1cccc([N+](=O)[O-])c1)N1c2nc(-c3ccco3)nn2C2(CCCCC2)[C@@H]2CCCC[C@@H]21 | nt | nt | 15% | i | nt | nt
CCOC(=O)c1cnc2ccc(OCC)cc2c1N(C)Cc1ccccc1 | 14% | 4% | 22µM* | i | -4% | -1%
O=[N+]([O-])c1ccccc1SNc1ccccc1 | 18% | nt | 13µM* | i | nt | nt
CN1CCN(C(=O)/C=C/c2ccc([N+](=O)[O-])o2)CC1 | 0% | 0% | 11% | i | 8% | -4%
Cc1cc2c(c(=O)o1)C1(C(=O)N(CC(=O)O)c3ccccc31)C(C#N)=C(N)O2 (stereo not given) | -7% | 15µM*[inhibitor] | 24% | i | ? | 7%
Cc1ccc2oc(-c3cccc(NC(=O)COc4ccc(Cl)cc4C)c3C)nc2c1 | -2% | nt | nt | nt | nt | nt
CCCCN(C)CC(O)Cn1cc(/C=C/C(=O)c2ccc(OC)c(OC)c2)c2ccccc21 (stereo not given) | -25% | nt | -29% | i | nt | nt
Cc1c([N+](=O)[O-])cnc(Sc2ccccc2)c1[N+](=O)[O-] | -24% | -14% | 22µM* | i | -1% | -8%
Cc1cccc(CCNC(=O)c2ccc(CSCc3cccc(Cl)c3)o2)c1 | nt | nt | ? | i | nt | nt
CCOC(=O)c1c(C)oc2ncnc(Nc3cc(Cl)ccc3OC)c12 | nt | nt | 11% | i | nt | nt
C=CCNc1nc2cc(-c3ccccc3C)sc2c(=O)n1C | 6% | nt | 35µM* | i | nt | nt
COc1cc(C(=O)Oc2c(Sc3ccc(C)cc3)c(C)nn2-c2ccccc2)cc(OC)c1OC | nt | nt | 22µM* | i | nt | nt
CCC(=O)Nc1ccc(C)cc1-c1nc2ccccc2n(CC(=O)Nc2ccccc2Cl)c1=O | nt | nt | -9% | i | nt | nt
Cc1ccccc1S(=O)(=O)Oc1ccc2ccc(O)cc2c1 | -7% | 4% | ? | i | 0% | -1%
O=C(Nc1cccc(C(F)(F)F)c1)Nc1ccon1 | -11% | 0% | 20µM* | i | -1% | -1%
Cc1cc(NC(=O)c2ccc(Br)cc2)nc(C)n1 | -2% | -10% | 16µM* | i | 2% | -1%
CCCCC12CN3CC(C)(CN(C1)C3c1c[nH]c3ccccc13)C2=O (stereo not given) | nt | nt | 19% | i | nt | nt
Cc1ccc(C(=O)/C=C/c2ccc3c(c2)OCO3)o1 | -1% | -20% | 26% | i | ? | 111%
NNC(=O)c1ccc(Cn2cc(Br)cn2)o1 | 0% | -5% | 11% | i | 0% | 4%
Cc1ccc2nc(CSc3nnc(NC(=O)COc4ccccc4F)s3)cc(=O)n2c1 | nt | nt | 22% | i | nt | nt
COc1ccc(C2=CC(=O)CC(c3ccccc3)C2)cc1 (stereo not given) | 10% | -18% | 18µM* | i | 0% | 0%
Nc1c(Cl)cnc(C(Cl)(Cl)Cl)c1Cl | 0% | 1% | 13µM* | i | 1% | -7%
COc1cc(NS(=O)(=O)c2ccc(NC(=O)c3ccccc3C(=O)O)cc2)nc(OC)n1 | nt | nt | 2% | i | nt | nt
CCc1ccc(-c2ccc(C(=O)O)cc2)nc1 | 6% | 2% | 35µM* | i | 0% | 0%
CCCCOc1ccc(-c2nonc2NC(=O)c2ccco2)cc1 | nt | nt | 0%[9.22 µM] | i | nt | nt
c1ccc(C2Nc3ccccc3C3OCCCC23)cc1 (stereo not given) | -34% | 12% | 11µM* | i | 1% | -10%
O=C(O)c1ccccc1-c1ccccc1C(=O)Nc1cccc(Br)c1 | 7% | -6% | 2% | i | 0% | 11%
N#Cc1ccccc1OCC(=O)Nc1nc(-c2ccccn2)cs1 | ? | nt | 25µM* | ? | nt | nt
O=C1C(=C(c2ccccc2)N2CCOCC2)Cc2ccccc21 | 12% | nt | 13µM* | i | nt | nt
COc1ccc([C@H]2CC(=O)C=C(c3cccc(Br)c3)C2)cc1 | ? | -8% | 22µM* | i | ? | -3%
